Assay in all cases: protein binding microarray; high values mean tight binding
Settings in all cases: dsDNA, one strand shown

Test [1] has as its target RELARELA (p65 homodimer) (Homo sapiens, UniProt Q04206 1-307).
Test [2] concerns the target p50p50 homodimer (Homo sapiens, UniProt P19838 7-356).
Test [3] concerns the target T1, p52p52 homodimer (Homo sapiens, UniProt Q00653 4-332).
T1 sequence: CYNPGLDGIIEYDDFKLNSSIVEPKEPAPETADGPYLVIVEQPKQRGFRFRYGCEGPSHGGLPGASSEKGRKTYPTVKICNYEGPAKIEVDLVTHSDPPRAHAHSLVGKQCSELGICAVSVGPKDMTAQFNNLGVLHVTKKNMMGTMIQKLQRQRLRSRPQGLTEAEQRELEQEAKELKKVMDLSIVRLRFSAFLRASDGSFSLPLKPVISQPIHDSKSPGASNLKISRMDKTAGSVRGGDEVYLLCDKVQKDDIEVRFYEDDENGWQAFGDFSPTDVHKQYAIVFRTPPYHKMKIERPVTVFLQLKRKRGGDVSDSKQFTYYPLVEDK

For test [4], the target named is RELA (p65) subunit of heterodimer;p50 subunit (Homo sapiens;Homo sapiens, UniProt Q04206;P19838 1-307;7-356).
Test [5] addresses RELA (p65) subunit of heterodimer;p52 subunit (Homo sapiens;Homo sapiens, UniProt Q04206;Q00653 1-307;4-332).
For test [6], the target named is RELB subunit;p50 subunit (Homo sapiens;Homo sapiens, UniProt Q01201;P19838 120-401;7-356).
Test [7] has as its target T2, RELB subunit;p52 subunit (Homo sapiens;Homo sapiens, UniProt Q01201;Q00653 120-401;4-332).
T2 sequence 1: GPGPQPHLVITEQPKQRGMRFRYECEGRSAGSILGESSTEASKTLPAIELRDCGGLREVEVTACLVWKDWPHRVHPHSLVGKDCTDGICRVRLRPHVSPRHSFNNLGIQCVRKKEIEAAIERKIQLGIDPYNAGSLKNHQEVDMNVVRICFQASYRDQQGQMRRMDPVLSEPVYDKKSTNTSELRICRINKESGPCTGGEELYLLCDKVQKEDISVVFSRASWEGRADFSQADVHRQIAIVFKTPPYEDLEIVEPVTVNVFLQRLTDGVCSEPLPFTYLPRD
T2 sequence 2: T1 sequence

Test [8] has as its target C-Rel subunit;p50 subunit (Homo sapiens;Homo sapiens, UniProt Q04864;P19838 1-285;7-356).
Test [9] concerns the target T3, C-Rel subunit;p52 subunit (Homo sapiens;Homo sapiens, UniProt Q04864;Q00653 1-285;4-332).
T3 sequence 1: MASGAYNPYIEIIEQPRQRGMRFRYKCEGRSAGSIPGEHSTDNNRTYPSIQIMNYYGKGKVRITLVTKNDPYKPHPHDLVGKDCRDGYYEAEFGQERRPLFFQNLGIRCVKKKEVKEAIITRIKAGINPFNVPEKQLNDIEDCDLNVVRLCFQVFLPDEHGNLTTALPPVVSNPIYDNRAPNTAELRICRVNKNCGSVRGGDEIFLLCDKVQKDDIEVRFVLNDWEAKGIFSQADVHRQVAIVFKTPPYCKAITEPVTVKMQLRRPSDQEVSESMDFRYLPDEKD
T3 sequence 2: T1 sequence

Chain of p50p50 homodimer (P19838 7-356): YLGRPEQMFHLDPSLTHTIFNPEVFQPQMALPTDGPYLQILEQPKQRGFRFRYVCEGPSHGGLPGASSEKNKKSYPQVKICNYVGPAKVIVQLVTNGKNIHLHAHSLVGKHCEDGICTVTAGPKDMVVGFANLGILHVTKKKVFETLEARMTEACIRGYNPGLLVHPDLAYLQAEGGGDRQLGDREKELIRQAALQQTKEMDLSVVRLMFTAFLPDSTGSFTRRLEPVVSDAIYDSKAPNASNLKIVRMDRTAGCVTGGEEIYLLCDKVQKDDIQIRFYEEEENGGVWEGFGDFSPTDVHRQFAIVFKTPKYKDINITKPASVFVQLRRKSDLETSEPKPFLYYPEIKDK
Chain of RELA (p65) subunit of heterodimer;p50 subunit (Q04206 1-307, chain 1 of 2): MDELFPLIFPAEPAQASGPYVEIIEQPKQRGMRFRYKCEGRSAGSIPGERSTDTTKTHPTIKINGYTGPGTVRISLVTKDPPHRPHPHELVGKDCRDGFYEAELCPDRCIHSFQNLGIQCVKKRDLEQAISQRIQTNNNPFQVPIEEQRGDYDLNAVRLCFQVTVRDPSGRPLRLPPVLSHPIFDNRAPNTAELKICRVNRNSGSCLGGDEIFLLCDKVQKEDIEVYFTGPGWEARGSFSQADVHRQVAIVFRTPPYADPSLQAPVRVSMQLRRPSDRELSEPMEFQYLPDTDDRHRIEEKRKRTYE
Chain of RELA (p65) subunit of heterodimer;p50 subunit (P19838 7-356, chain 2 of 2): as the sequence (P19838 7-356) above
Chain of RELARELA (p65 homodimer) (Q04206 1-307): as the sequence (Q04206 1-307, chain 1 of 2) above

For AAAGGGATCCC, the binding signal in [1] is 0.0658 z-score; in [2], -0.302 z-score; in [3] it was 0.0251 z-score; in test [4] it was -0.128 z-score; in test [5], -0.268 z-score; in [6] it was -0.184 z-score. Besides, the binding signal is -0.115 z-score in [7], -0.213 z-score in test [8] and -0.202 z-score in [9].

CAGTTACTCCT: the binding signal in test [1] is -0.453 z-score; in test [2], -1.22 z-score; in [3] it was -0.649 z-score; in test [4], -0.763 z-score; in test [5] it was -0.94 z-score; in test [6] it was -0.976 z-score. Further, the binding signal was -0.763 z-score in test [7], -1.08 z-score in [8] and -0.871 z-score in [9].

Regarding AGAAATACCCT, the binding signal in [1] was determined as 0.554 z-score; in test [2] it was 1.28 z-score; in test [3] it was 1.33 z-score; in [4], 1.55 z-score; in test [5], 1.35 z-score; in test [6], 1.21 z-score. For the same sequence, the results for the binding signal in test [7], in test [8] and in test [9] were 1.27 z-score, 0.817 z-score and 1.68 z-score, respectively.

As for GAAAACATCCC, the binding signal in test [1] was 0.244 z-score; in test [2] it was -0.173 z-score; in test [3], -0.106 z-score; in test [4], -0.0842 z-score; in test [5], -0.0683 z-score; in test [6], -0.24 z-score. Besides, the binding signal was -0.321 z-score in test [7], -0.174 z-score in test [8] and -0.211 z-score in test [9].

Turning to CGGTACATCCC, the binding signal was found to be 0.722 z-score in test [1]; 0.342 z-score in test [2]; 1.69 z-score in test [3]; 0.384 z-score in test [4]; 0.93 z-score in [5]; 0.529 z-score in test [6]. Also, the binding signal stood at 0.811 z-score in [7], 0.0779 z-score in test [8] and 0.879 z-score in test [9].

AAATTCATCCT: the binding signal is 0.0684 z-score in [1]; -0.972 z-score in [2]; -0.568 z-score in test [3]; -0.664 z-score in test [4]; -0.9 z-score in [5]; -0.972 z-score in [6]. For the same sequence, the binding signal is -0.72 z-score in [7], -1.11 z-score in [8] and -0.904 z-score in test [9].

As for GGATTTTCCCC, the binding signal in test [1] was 3.79 z-score; in [2] it was 1.16 z-score; in test [3], 2.75 z-score; in test [4], 2.27 z-score; in test [5], 2.49 z-score; in test [6], 2.15 z-score. Moreover, the binding signal in [7] came out at 2.39 z-score; in [8] it was 1.94 z-score; in test [9], 2.19 z-score.

GGGTGAATCCT: the binding signal was 0.03 z-score in test [1]; 0.0518 z-score in test [2]; 0.368 z-score in test [3]; -0.186 z-score in test [4]; 0.102 z-score in test [5]; -0.241 z-score in test [6]. The results for the binding signal in test [7], in test [8] and in [9] were -0.135 z-score, -0.176 z-score and -0.138 z-score, respectively.

Regarding GGGTTGGTCCT, the binding signal was -0.152 z-score in test [1]; -1.58 z-score in [2]; -0.471 z-score in test [3]; -0.621 z-score in test [4]; -0.757 z-score in test [5]; -0.889 z-score in test [6]. The figures for the binding signal in test [7], in test [8] and in test [9] were -0.766 z-score, -1.12 z-score and -0.527 z-score, respectively.

Regarding AAGGGCACCCC, the binding signal in [1] is -0.322 z-score; in test [2], -0.576 z-score; in test [3], -0.342 z-score; in [4], -0.454 z-score; in test [5], -0.414 z-score; in test [6] it was -0.379 z-score. The binding signal in test [7] is -0.217 z-score; in test [8], -0.33 z-score; in test [9], -0.364 z-score.

With AGGAATATCCC, the binding signal in [1] is 1.97 z-score; in test [2] it was 0.155 z-score; in test [3], 0.511 z-score; in test [4], 0.866 z-score; in [5], 0.83 z-score; in test [6], 0.0984 z-score. Besides, the binding signal was 0.231 z-score in test [7], 0.402 z-score in [8] and 0.834 z-score in test [9].

Take AAAAACATCCT: the binding signal in test [1] was -0.23 z-score; in [2], -0.94 z-score; in test [3], -0.575 z-score; in test [4], -0.766 z-score; in test [5], -0.82 z-score; in [6] it was -0.865 z-score. Also, the values for the binding signal in [7], in test [8] and in test [9] were -0.741 z-score, -1.09 z-score and -0.784 z-score, respectively.

For the sequence CGGTAGTCCCC, the binding signal was 0.678 z-score in test [1]; 1.22 z-score in [2]; 1.51 z-score in test [3]; 1.43 z-score in [4]; 1.31 z-score in test [5]; 1.05 z-score in test [6]. Further, the binding signal was 1.33 z-score in [7], 1.12 z-score in test [8] and 1.42 z-score in test [9].

Take CAGGACTTCCT: the binding signal in test [1] is -0.0226 z-score; in [2], -0.664 z-score; in test [3], -0.608 z-score; in test [4] it was -0.403 z-score; in [5], -0.542 z-score; in test [6], -0.897 z-score. Further, the binding signal in test [7] was -0.842 z-score; in [8], -0.448 z-score; in test [9], -0.475 z-score.

In the case of GAATAACTCCT, the binding signal in test [1] was -0.147 z-score; in test [2], -1.37 z-score; in test [3], -0.713 z-score; in test [4], -0.733 z-score; in [5], -0.946 z-score; in test [6], -0.919 z-score. Moreover, the binding signal in [7] is -0.853 z-score; in test [8], -0.82 z-score; in [9], -0.791 z-score.

The record behind these values is publication PMC3218832.
